Test results published in PubChem BioAssay (NCATS).
The source made the active and inactive calls. Calls follow the shape of the full dose curve.

Test: qHTS drug screen for cell cycle checkpoint inhibitors in PARPi-resistant BRCA-mutant ovarian cancer cell lines. (AID 1963452)
Settings: PEO1/OlaR viability, CellTiter-Glo luminescence, 96 h, stronger effect = lower value
Procedure, shortened: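 PEO1, PEO4 and PEO1/OlaR ovarian cancer cells, 600 per well, exposed 96 h at 37C to a dilution series. Viability read by CellTiter-Glo luminescence, normalized to DMSO and empty wells; activity summarized as Z-AUC.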

[1] = measured here: PEO1 parental Z-AUC

## CC[C@H](CC#N)OC(=O)N[C@@H](C)c1cccc(NC(=O)Nc2ccc(-c3cnco3)c(OC)c2)c1
  Z-AUC: 0.186 (inactive)
[1]
  Z-AUC: -0.393
Measured here: PEO4 Z-AUC
  Z-AUC: -0.852

## CN(C)CCCNC(=O)c1ccc(-c2cc(O)c3ncccc3c2)cc1
  Z-AUC: -0.763 (inactive)
[1]
  Z-AUC: -0.299
Measured here: PEO4 Z-AUC
  Z-AUC: -0.292

## COc1cc(F)c(C(C)C)cc1-c1ccc(C(F)(F)F)cc1CN1C(=O)O[C@H](c2cc(C(F)(F)F)cc(C(F)(F)F)c2)[C@@H]1C
  Z-AUC: 0.469 (inactive)
[1]
  Z-AUC: 0.239
Measured here: PEO4 Z-AUC
  Z-AUC: 0.327

## Cc1ccc(NC(=O)c2cccc(N(C)C)c2)cc1NC(=O)c1ccc(O)cc1
  Z-AUC: 1.75 (inactive)
[1]
  Z-AUC: 1.05
Measured here: PEO4 Z-AUC
  Z-AUC: 0.905

## Clc1ccc(C2(c3ccc(-c4cn[nH]c4)cc3)CCNCC2)cc1
  Z-AUC: 0.223 (inactive)
[1]
  Z-AUC: 0.18
Measured here: PEO4 Z-AUC
  Z-AUC: 0.0319

## O=c1[nH]nc(OCCCc2ccc(Cl)cc2)c(NCc2cccnc2)c1Br
  Z-AUC: -1.27 (inactive)
[1]
  Z-AUC: -1.54
Measured here: PEO4 Z-AUC
  Z-AUC: -1.42

## COc1ccc(Cn2ccc3ccc(C(=O)NO)cc32)cc1
  Z-AUC: 1.36 (inactive)
[1]
  Z-AUC: 1.01
Measured here: PEO4 Z-AUC
  Z-AUC: 1

## Cc1ccccc1C(=O)c1ccc(Nc2ccc(Br)cc2N)cc1Cl
  Z-AUC: -0.304 (inactive)
[1]
  Z-AUC: 0.73
Measured here: PEO4 Z-AUC
  Z-AUC: 0.429

## CN1CCN(c2ncc(-c3cc(Cl)cc(Cl)c3Cl)c(N)n2)CC1
  Z-AUC: -0.667 (inactive)
[1]
  Z-AUC: -0.953
Measured here: PEO4 Z-AUC
  Z-AUC: -0.943

## CCCCC(C)(C)[C@H](O)C=C[C@H]1[C@H](O)CC(=O)[C@H]1CC=CCCCC(=O)O
  Z-AUC: 0.66 (inactive)
[1]
  Z-AUC: 0.266
Measured here: PEO4 Z-AUC
  Z-AUC: 0.726

## CNC1CCC(N(Cc2cccc(-c3ccncc3)c2)C(=O)c2sc3ccccc3c2Cl)CC1 (stereo not drawn)
  Z-AUC: 0.143 (inactive)
[1]
  Z-AUC: 0.312
Measured here: PEO4 Z-AUC
  Z-AUC: 0.329
